Results filed as inconclusive are left out. Active and inactive are the calls of the source. The calls were made as follows: active = hit-call score of the fitted dose curve at least 0.9, where 1 is the maximum; inconclusive = response in the unintended direction; inactive = score below 0.9.
The compounds below were run against Oxysterols receptor LXR-beta (Homo sapiens) (UniProt P55055) (assay: ATG_LXRb_TRANS: Attagene TRANS-FACTORIAL HepG2 Assay for human Liver X Receptor beta (LXRb) (AID 2282981)). Settings: HepG2 Attagene TRANS GAL4-LXRb reporter, mRNA.
Method: ATG_TRANS is a cell-based, multiplexed-readout assay that uses HepG2, a human liver cell line, with measurements taken at 24 hours after chemical dosing in a 24-well plate.ATG_LXRb_TRANS is one of 30 assay component(s) measured or calculated from the ATG_TRANS assay. It is designed to make measurements of mRNA induction, a form of inducible reporter, as detected with fluorescence intensity signals by Reverse transcription polymerase chain reaction (RT-PCR) and Capillary electrophoresis technology.Data from the assay component ATG_LXRb_TRANS was analyzed into 1 assay endpoint. This assay endpoint, ATG_LXRb_TRANS, was analyzed in the positive analysis fitting direction relative to DMSO as the negative control and baseline of activity. Using a type of inducible reporter, measures of mRNA for gain-of-signal activity can be used to understand the reporter gene at the transcription factor-level as they relate to the gene NR1H2. Furthermore, this assay endpoint can be referred to as a primary readout, because this assay has produced multiple assay endpoints where this one serves a reporter gene function. To generalize the intended target to other relatable targets, this assay endpoint is annotated to the nuclear receptor intended target family, where the subfamily is non-steroidal.
Human liver HepG2 cells are transiently transfected with multiple reporter transcription units (MRTUs) in 6-well plates using FuGene 6 reagent (Roche; 3 ml FuGene/1 mg DNA). The MRTU constructs are regulated by a cis-regulating element (promoter). […] A major difference between the CIS and TRANS system is that in CIS activities of endogenous TFs are measured, whereas the TRANS assay evaluates changes in activities of exogenous, chimeric NR-Gal4 proteins. […] At the end of 24 hour incubation, total RNA was isolated using TriZol reagent (Invitrogen). The isolated RNA is then reverse-transcribed using oligo(dT) primer and Mo-MLV reverse transcriptase (Invitrogen) with DNAse I (Ambion) treatment for 30 min. The one-tenth of the produced cDNA was amplified by PCR using Taq DNA polymerase (Invitrogen) and two reporter sequence-specific primers. The PCR products were fluorescently labeled by primer extension with 6-arboxyfluorescein (6-FAM) 5'-labeled reporter sequence-specific primer (2 min at 95 C, 20 s at 68 C and 10 min at 72 C) and these products were digested with 5U of HpaI (New England Biolabs) for 2h at 37 C. The fragments were purified using Qiaquick PCR columns (Qiagen), analyzed on an ABI 3130xL genetic analyzer (Applied Biosystems) with peak positions identified by using a set of X-rhodamine (ROX)-labeled MapMarker1000 molecular weight standards (BioVentures). The raw capillary electrophoresis data was processed using Attagraph software (Attagene).

Sequence of Oxysterols receptor LXR-beta (Homo sapiens) (P55055 whole entry, looked up, the tested form may be a part): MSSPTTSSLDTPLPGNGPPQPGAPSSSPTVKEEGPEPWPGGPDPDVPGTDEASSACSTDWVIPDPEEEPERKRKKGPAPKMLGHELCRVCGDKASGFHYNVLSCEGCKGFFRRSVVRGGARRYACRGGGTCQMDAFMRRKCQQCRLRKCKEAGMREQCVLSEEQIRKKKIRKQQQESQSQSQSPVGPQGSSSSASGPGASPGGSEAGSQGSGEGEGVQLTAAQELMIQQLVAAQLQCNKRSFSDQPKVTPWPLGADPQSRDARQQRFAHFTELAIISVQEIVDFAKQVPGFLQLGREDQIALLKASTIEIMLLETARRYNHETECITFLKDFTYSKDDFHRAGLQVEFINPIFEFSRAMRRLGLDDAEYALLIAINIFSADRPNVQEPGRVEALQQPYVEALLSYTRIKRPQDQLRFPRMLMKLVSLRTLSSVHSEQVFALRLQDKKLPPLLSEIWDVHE

| Structure (SMILES) | outcome | AC50 |
| --- | --- | --- |
| [Cl][Au]([Cl])[Cl] | inactive | – |
| CCCCOC(=O)CCCCCCCC(=O)OCCCC | inactive | – |
| COc1ccccc1[N+](=O)[O-] | inactive | – |
| IC(I)I | inactive | – |
| C[C@H]1O[C@@H](O[C@H]2[C@@H](O)C[C@H](O[C@H]3[C@@H](O)C[C@H](O[C@H]4CC[C@@]5(C)[C@H](CC[C@@H]6[C@@H]5C[C@@H](O)[C@]5(C)[C@@H](C7=CC(=O)OC7)CC[C@]65O)C4)O[C@@H]3C)O[C@@H]2C)C[C@H](O)[C@@H]1O | inactive | – |
| CN(c1nccc(=O)[nH]1)C1CCN(c2nc3ccccc3n2Cc2ccc(F)cc2)CC1 | inactive | – |
| COS(=O)(=O)O | inactive | – |
| CS(=O)(=O)c1ccc(C2=C(c3ccccc3)C(=O)OC2)cc1 | inactive | – |
| CC1=CC[C@@]23C[C@@H]1C(C)(C)[C@@H]2CC[C@H]3C | inactive | – |
| CCCSc1ccc2nc(NC(=O)OC)[nH]c2c1 | inactive | – |
| OCCc1ccccc1 | inactive | – |
| CC(Oc1cc(Cl)ccc1Cl)C(=O)O (stereo not given) | inactive | – |
| CCC(C)=O | inactive | – |
| O=C(Nc1ccc2c(c1)Cc1ccccc1-2)C(F)(F)F | inactive | – |
| O=[N+]([O-])c1ccc(O)cc1C(F)(F)F | inactive | – |
| ON=C1CCCCC1 | inactive | – |
| CN(C)c1cccc(O)c1 | inactive | – |
| FC(F)(F)COCC(F)(F)F | inactive | – |
| CCc1ncc(C)[nH]1 | inactive | – |
| COCCOC(=O)c1ccccc1C(=O)OCCOC | inactive | – |

| Structure (SMILES) | outcome | AC50 |
| --- | --- | --- |
| Nc1c(Cl)cc(Cl)cc1[N+](=O)[O-] | inactive | – |
| C=C(C)C(=O)OCC(CC)(COC(=O)C(=C)C)COC(=O)C(=C)C | inactive | – |
| CCC1(C)NC(=O)NC1=O (stereo not given) | inactive | – |
| O=C(Nc1ccc2c(O)c(N=Nc3ccc(N=Nc4ccc(S(=O)(=O)O)cc4)cc3)c(S(=O)(=O)O)cc2c1)c1ccccc1 | inactive | – |
| O=C1OC[C@H](Cc2cccc(O)c2)[C@H]1Cc1cccc(O)c1 | inactive | – |
| CSc1c(Cl)c(Cl)c(Cl)c(Cl)c1Cl | inactive | – |
| c1ccc(CN(Cc2ccccc2)Cc2ccccc2)cc1 | inactive | – |
| Nc1ccn([C@H]2CS[C@@H](CO)O2)c(=O)n1 | inactive | – |
| CN(C)CCOc1ccc(/C(=C(/CCCl)c2ccccc2)c2ccccc2)cc1 | inactive | – |
| Cc1ccc(N)c(S(=O)(=O)O)c1 | inactive | – |
| CCC(=O)OCCOc1ccccc1 | inactive | – |
| CC(=O)CC(=O)Nc1ccc(C)cc1C | inactive | – |
| O=C1OC(=O)c2c(Cl)c(Cl)c(Cl)c(Cl)c21 | inactive | – |
| CCc1cc(Cc2cc(CC)cc(C(C)(C)C)c2O)c(O)c(C(C)(C)C)c1 | inactive | – |
| CC1C2CC(CC2C2CCCC(O)C2)C1(C)C (stereo not given) | – | 62.5 µM (active) |
| CCCCCCCCCCCC(=O)OC[C@@H](O)[C@H]1OC[C@H](O)[C@H]1O | inactive | – |
| C=CCCC(=O)/C=C/C1C(C)=CCCC1(C)C (stereo not given) | inactive | – |
| CCCCCCC(O)CCCCCCCCCCC(=O)O (stereo not given) | inactive | – |
| C=C(CC(=O)O)C(=O)O | inactive | – |
| c1ccc(Oc2ccccc2)cc1 | inactive | – |
